Inconclusive results are not listed. The source made the active and inactive calls. How the source made its calls: active means hit-call score of the fitted dose curve at least 0.9, where 1 is the maximum; inconclusive means response in the unintended direction; inactive means score below 0.9.
Experiments:
[1] = molecular target: human MAP Kinase-Activated Protein Kinase 2 (MAPKAPK2), MAPKAPK2 (gene 9261) (UniProt P49137); assay: NVS_ENZ_hMAPKAPK2: NovaScreen (NVS) Enzymatic Assay for human MAP Kinase-Activated Protein Kinase 2 (MAPKAPK2) (AID 2283178)
Description: NVS_ENZ_hMAPKAPK2 is a biochemical, single-readout assay that uses extracted gene-proteins in a cell-free assay. Measurements were taken 1 hour after chemical dosing in a 384-well plate.NVS_ENZ_hMAPKAPK2 is one of one assay component(s) measured or calculated from the NVS_ENZ_hMAPKAPK2 assay. It is designed to make measurements of enzyme activity, a form of enzyme reporter, as detected with fluorescence intensity signals by Fluorescence and electrophoretic mobility shift technology.Data from the assay component NVS_ENZ_hMAPKAPK2 was analyzed into 1 assay endpoint. This assay endpoint, NVS_ENZ_hMAPKAPK2, was analyzed in the positive analysis fitting direction relative to DMSO as the negative control and baseline of activity. Using a type of enzyme reporter, loss-of-signal activity can be used to understand changes in the enzymatic activity as they relate to the gene MAPKAPK2. Furthermore, this assay endpoint can be referred to as a primary readout, because this assay has produced multiple assay endpoints where this one serves a enzymatic activity function. To generalize the intended target to other relatable targets, this assay endpoint is annotated to the kinase intended target family, where the subfamily is serine/threonine kinase. […]

[2] = molecular target: human Matrix Metalloproteinase-2 (MMP2), MMP2 (gene 4313) (UniProt P08253); assay: NVS_ENZ_hMMP2: NovaScreen (NVS) Enzymatic Assay for human Matrix Metalloproteinase-2 (MMP2) (AID 2283184)
Summary of the method: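 Compounds first screened in duplicate at a single 25 uM, with actives followed up in concentration series. Recombinant human MMP2 cleaves a fluorogenic substrate; fluorescence taken at 1 h, inhibition fitted relative to DMSO.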

[3] = molecular target: sheep Cyclooxygenase-2 (Cox2), PTGS2 (gene 443460) (UniProt P79208); assay: NVS_ENZ_oCOX2: NovaScreen (NVS) Enzymatic Assay for sheep Cyclooxygenase-2 (Cox2) (AID 2283231)
Summary of the method: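 Enzyme from ovine placenta, cell-free; colorimetric absorbance read 0.66 hour after dosing, loss of signal vs DMSO. Screened in duplicate at 25 uM, then concentration-response up to 50 uM.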

[4] = molecular target: human Phosphoinositide 3-kinase alpha (PI3Ka), PIK3CA (gene 5290) (UniProt P42336); assay: NVS_ENZ_hPI3Ka: NovaScreen (NVS) Enzymatic Assay for human Phosphoinositide 3-kinase alpha (PI3Ka) (AID 2283196)
Summary of the method: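 Recombinant human PI3Kα with fluorescent substrate, 1 h, product separated by electrophoretic mobility shift; 25 uM duplicate screen, hits (e.g., 30% inhibition) retested singly up to 50 uM; loss of signal vs DMSO.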

[5] = molecular target: human Matrix Metalloproteinase-9 (MMP9), MMP9 (gene 4318) (UniProt P14780); assay: NVS_ENZ_hMMP9: NovaScreen (NVS) Enzymatic Assay for human Matrix Metalloproteinase-9 (MMP9) (AID 2283190);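 further: cell-free recombinant MMP9 protease activity read by fluorescent substrate signal; active means inhibition seen as loss of fluorescence signal versus DMSO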
Summary of the method: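 Cell-free recombinant MMP9 enzyme activity measured by fluorescence intensity 1 h after dosing. Primary screen in duplicate at 25 uM, actives followed in concentration series; loss of signal relative to DMSO.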

[6] = molecular target: human Vascular Endothelial Growth Factor Receptor 1 (VEGFR1), FLT1 (gene 2321) (UniProt P17948); assay: NVS_ENZ_hVEGFR1: NovaScreen (NVS) Enzymatic Assay for human Vascular Endothelial Growth Factor Receptor 1 (VEGFR1) (AID 2283226)
Summary of the method: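 Kinase activity of recombinant human VEGFR1 was read by fluorescence after electrophoretic separation of product from substrate, 1 h post-dosing; initial duplicate single-point testing at 25 uM, followed by concentration-series follow-up, with DMSO as baseline.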

[7] = molecular target: rat Constitutive Nitric Oxide Synthase (CNOS), Nos1 (gene 24598) (UniProt P29476); assay: NVS_ENZ_rCNOS: NovaScreen (NVS) Enzymatic Assay for rat Constitutive Nitric Oxide Synthase (CNOS) (AID 2283236)
Summary of the method: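 Single 25 uM duplicate screen, then concentration series to 50 uM for chemicals meeting threshold. Rat brain membrane-derived CNOS activity detected radiometrically by filtration and scintillation counting, 1 h after compound addition; DMSO as baseline.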

[8] = molecular target: guinea pig Leukotriene D4 Receptor (LTD4), CYSLTR1 (gene 100135514) (UniProt Q2NNR5); assay: NVS_GPCR_gLTD4: NovaScreen (NVS) G Protein-Coupled Receptor Assay for guinea pig Leukotriene D4 Receptor (LTD4) (AID 2283248)
Summary of the method: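 Guinea pig lung membrane preparation; bound radioligand measured by filter scintillation after 1 h, loss of signal versus DMSO marking displacement. Compounds tested at 25 uM in duplicate, hits retested to max 50 uM.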

Chain of human Phosphoinositide 3-kinase alpha (PI3Ka), PIK3CA (gene 5290) (P42336 whole entry, looked up): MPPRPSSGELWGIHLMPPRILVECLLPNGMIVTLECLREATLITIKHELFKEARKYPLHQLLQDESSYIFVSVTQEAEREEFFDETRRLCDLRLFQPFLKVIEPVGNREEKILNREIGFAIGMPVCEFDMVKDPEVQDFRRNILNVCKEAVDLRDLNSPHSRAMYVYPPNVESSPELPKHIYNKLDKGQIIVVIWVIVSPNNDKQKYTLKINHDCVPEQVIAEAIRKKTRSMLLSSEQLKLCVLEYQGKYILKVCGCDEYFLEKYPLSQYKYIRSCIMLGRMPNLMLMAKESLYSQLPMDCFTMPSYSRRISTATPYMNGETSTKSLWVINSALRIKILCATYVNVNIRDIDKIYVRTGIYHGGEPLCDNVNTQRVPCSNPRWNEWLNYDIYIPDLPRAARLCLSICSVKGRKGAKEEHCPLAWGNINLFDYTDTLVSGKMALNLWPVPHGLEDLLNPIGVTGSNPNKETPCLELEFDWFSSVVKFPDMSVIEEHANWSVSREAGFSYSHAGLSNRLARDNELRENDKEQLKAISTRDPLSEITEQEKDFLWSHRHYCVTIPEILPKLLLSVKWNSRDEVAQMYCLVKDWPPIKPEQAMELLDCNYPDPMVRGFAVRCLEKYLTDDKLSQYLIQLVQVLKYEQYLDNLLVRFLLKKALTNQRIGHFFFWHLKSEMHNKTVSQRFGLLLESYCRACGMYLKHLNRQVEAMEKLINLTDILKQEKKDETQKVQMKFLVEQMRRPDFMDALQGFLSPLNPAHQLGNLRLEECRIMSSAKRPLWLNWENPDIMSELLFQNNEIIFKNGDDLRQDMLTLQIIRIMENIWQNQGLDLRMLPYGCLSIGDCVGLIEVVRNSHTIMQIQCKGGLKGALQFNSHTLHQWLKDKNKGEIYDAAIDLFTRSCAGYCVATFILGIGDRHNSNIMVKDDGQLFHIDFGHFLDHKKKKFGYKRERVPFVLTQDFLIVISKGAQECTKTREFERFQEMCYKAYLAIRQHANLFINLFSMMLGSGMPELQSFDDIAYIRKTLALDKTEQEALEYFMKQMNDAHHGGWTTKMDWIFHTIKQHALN
Chain of sheep Cyclooxygenase-2 (Cox2), PTGS2 (gene 443460) (P79208 whole entry, looked up): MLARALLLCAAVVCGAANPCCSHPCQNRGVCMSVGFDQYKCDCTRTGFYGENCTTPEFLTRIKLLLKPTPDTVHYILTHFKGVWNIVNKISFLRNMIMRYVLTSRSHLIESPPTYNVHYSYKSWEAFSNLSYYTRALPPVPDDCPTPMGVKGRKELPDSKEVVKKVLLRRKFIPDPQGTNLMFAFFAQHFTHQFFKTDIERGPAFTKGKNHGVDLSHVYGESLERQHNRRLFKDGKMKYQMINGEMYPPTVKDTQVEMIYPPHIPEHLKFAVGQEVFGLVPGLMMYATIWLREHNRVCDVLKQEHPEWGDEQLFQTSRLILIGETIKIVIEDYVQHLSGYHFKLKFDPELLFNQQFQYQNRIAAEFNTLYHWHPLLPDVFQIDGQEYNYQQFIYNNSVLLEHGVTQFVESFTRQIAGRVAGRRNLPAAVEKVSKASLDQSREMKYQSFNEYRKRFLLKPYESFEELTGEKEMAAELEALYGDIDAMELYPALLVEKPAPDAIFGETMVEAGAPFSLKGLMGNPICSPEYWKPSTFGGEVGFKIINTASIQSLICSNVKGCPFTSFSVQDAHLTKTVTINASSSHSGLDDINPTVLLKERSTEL
Chain of human MAP Kinase-Activated Protein Kinase 2 (MAPKAPK2), MAPKAPK2 (gene 9261) (P49137 whole entry, looked up): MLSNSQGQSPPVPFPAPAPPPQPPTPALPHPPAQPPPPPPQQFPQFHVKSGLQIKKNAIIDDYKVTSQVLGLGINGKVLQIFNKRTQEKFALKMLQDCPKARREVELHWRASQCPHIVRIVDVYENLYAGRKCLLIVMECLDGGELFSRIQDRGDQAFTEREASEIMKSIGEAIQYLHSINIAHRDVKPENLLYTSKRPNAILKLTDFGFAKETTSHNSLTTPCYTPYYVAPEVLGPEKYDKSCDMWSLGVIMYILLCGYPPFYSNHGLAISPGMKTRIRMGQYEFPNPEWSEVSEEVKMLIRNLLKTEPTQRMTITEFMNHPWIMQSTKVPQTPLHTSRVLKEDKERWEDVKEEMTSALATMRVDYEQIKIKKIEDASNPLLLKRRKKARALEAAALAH
Chain of human Matrix Metalloproteinase-2 (MMP2), MMP2 (gene 4313) (P08253 whole entry, looked up): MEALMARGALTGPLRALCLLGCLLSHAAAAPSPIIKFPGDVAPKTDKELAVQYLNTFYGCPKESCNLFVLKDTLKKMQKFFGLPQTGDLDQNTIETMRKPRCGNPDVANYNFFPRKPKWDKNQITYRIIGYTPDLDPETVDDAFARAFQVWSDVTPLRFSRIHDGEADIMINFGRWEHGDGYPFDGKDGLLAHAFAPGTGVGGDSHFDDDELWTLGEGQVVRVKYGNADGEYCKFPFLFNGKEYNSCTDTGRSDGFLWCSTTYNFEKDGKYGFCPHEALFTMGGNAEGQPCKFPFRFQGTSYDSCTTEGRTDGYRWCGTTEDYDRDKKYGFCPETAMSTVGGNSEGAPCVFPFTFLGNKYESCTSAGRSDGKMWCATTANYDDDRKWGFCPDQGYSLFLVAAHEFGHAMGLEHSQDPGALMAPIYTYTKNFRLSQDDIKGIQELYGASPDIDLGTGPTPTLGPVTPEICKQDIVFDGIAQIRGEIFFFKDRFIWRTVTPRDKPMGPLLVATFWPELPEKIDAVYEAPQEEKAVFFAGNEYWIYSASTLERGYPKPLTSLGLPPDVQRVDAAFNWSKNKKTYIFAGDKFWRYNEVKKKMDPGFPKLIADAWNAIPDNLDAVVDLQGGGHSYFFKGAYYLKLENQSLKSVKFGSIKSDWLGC
Chain of rat Constitutive Nitric Oxide Synthase (CNOS), Nos1 (gene 24598) (P29476 whole entry, looked up): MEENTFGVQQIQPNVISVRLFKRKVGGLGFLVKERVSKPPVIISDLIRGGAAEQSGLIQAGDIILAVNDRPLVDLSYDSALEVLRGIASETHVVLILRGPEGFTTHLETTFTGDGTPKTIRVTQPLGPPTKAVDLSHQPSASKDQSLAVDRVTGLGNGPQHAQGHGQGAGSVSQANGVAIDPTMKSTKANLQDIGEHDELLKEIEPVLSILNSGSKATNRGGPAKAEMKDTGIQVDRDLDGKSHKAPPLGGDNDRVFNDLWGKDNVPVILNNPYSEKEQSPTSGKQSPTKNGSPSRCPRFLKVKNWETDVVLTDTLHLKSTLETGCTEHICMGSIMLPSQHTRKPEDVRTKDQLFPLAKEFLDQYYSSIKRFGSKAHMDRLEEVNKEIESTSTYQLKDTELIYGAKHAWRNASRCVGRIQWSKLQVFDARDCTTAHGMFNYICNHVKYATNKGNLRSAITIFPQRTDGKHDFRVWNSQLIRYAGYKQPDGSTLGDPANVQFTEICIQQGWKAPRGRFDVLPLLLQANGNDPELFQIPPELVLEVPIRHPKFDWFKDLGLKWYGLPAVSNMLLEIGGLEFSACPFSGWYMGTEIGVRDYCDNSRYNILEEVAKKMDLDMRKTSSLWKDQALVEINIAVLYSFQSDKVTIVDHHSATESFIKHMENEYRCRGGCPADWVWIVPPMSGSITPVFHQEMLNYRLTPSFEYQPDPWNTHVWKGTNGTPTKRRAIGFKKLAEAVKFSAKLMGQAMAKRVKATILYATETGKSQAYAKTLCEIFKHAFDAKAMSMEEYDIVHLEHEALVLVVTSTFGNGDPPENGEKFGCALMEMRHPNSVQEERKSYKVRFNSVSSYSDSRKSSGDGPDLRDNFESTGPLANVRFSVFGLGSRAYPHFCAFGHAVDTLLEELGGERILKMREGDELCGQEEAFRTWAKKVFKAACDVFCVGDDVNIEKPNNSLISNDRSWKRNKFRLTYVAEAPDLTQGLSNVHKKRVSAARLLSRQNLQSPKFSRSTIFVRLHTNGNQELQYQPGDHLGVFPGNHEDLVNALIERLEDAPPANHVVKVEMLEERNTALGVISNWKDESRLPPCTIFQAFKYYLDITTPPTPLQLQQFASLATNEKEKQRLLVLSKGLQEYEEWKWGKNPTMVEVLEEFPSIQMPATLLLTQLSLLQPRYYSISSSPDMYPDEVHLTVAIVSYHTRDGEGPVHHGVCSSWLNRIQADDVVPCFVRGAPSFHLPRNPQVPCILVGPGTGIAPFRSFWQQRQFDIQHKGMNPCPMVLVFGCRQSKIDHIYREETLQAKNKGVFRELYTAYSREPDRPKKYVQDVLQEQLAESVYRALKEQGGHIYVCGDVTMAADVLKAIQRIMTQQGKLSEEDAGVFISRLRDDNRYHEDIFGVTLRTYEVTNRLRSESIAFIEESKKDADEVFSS
Chain of human Matrix Metalloproteinase-9 (MMP9), MMP9 (gene 4318) (P14780 whole entry, looked up): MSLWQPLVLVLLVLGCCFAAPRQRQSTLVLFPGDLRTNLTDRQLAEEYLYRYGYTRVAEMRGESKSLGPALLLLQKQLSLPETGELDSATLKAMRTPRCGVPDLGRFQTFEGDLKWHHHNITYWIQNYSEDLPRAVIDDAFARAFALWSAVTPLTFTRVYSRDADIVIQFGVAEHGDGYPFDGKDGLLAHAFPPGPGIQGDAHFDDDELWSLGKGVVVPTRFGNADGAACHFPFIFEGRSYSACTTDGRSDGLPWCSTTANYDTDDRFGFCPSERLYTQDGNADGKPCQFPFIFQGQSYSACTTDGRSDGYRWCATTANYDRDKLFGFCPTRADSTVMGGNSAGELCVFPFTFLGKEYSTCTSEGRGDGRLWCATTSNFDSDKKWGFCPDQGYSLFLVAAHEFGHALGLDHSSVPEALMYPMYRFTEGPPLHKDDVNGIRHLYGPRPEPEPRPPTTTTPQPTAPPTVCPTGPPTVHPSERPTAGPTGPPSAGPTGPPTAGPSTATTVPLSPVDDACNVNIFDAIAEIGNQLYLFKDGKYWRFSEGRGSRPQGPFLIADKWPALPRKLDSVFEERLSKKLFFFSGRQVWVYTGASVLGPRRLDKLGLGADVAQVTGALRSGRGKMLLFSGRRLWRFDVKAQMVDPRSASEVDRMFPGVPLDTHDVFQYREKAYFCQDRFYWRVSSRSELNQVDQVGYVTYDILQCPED

Nc1ccc(C(=O)O)cc1
outcome [1]: inactive

CCN1CN(CC)CN(CC)C1
outcome [2]: inactive | outcome [3]: inactive

CCCCOCCOCCOC(C)=O
outcome [4]: inactive

CC=C(C)C=CC=C(C)C
AC50 [4]: 0.976 µM (active)

CO[Si](CCCS)(OC)OC
AC50 [5]: 12.4 µM (active)

Nc1cccc(N)n1
outcome [6]: inactive

C=C(C)C1CC=C(C)CC1 (stereo not given)
AC50 [3]: 19.3 µM (active)

Cc1ccc([N+](=O)[O-])cc1N
AC50 [7]: 7.96 µM (active)

CN1CCN(C)CC1
outcome [8]: inactive

— PubChem BioAssay (EPA / NIEHS)
